Laboratory results reported in ChEMBL document CHEMBL3433997, “St. Jude Leishmania screening dataset” (2016).

What was measured:
Format in all cases: functional
[1] = biological target: Solute carrier family 2, facilitated glucose transporter member 1 (Homo sapiens) (UniProt P11166); test: ST_JUDE_LEISH: Cytotoxicity at 2uM final concentration against transgenic Leishmania Mexicana promastigotes LmGLUT1 that are glucose transport deficient and complemented with the human glucose transporter GLUT1. Activity is measured by DNA content using SYBR green in vitro
Solute carrier family 2, facilitated glucose transporter member 1 (Homo sapiens), sequence (P11166 whole entry): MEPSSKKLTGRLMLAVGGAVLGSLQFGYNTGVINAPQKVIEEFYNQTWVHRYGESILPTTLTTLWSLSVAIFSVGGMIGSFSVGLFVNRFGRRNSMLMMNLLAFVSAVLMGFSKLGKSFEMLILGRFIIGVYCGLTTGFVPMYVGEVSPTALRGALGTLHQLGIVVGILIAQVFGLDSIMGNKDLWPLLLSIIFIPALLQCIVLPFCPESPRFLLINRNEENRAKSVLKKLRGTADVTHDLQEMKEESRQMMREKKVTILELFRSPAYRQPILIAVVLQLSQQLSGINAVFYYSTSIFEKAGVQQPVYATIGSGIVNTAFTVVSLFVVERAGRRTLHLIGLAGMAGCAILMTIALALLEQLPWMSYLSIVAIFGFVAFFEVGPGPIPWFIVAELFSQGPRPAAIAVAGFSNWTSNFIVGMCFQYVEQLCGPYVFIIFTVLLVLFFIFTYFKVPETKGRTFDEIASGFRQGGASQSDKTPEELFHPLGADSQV

[2] = biological target: Hexose transporter 1 (Plasmodium falciparum) (UniProt O97467); test: ST_JUDE_LEISH: Cytotoxicity at 2uM final concentration against transgenic Leishmania Mexicana promastigotes LmPfHT that are glucose transport deficient and complemented with the Plasmodium falciparum hexose transporter. Activity is measured by DNA content using SYBR green in vitro
[3] = biological target: Glucose transporter (Leishmania mexicana) (UniProt O61059); test: ST_JUDE_LEISH: Cytotoxicity at 2uM final concentration against transgenic Leishmania Mexicana promastigotes LmGT2 that are glucose transport deficient and complemented with the L. Mexicana glucose transporter 2. Activity is measured by DNA content using SYBR green in vitro

| Compound | inhibition [1] [%] | inhibition [2] [%] | inhibition [3] [%] |
| --- | --- | --- | --- |
| C=CCNC(CCCCC)c1ccc(OCCOc2ccc(C(CCCCC)NCC=C)cc2)cc1 (centres undefined) | 0.79 | 11.9 | 3.03 |
| COc1cc2c(cc1C(F)(F)F)N(C(=O)Nc1cc(F)c(F)c(-c3cccnc3)c1)CC2 | 10.1 | 1.42 | -4.39 |
| CC[C@H](C)[C@@H](C(=O)N1CCOCC1)N1CC[C@H](NS(=O)(=O)CC(C)(C)c2ccc(Cl)cc2)C1=O | 0.22 | 0.79 | -1.13 |
| c1ccc(COc2ccc(Nc3ncnc4cnc(-c5ccc(CN6CCCCC6)o5)cc34)cc2)cc1 | 1.44 | 1.73 | 2.99 |
| Nc1nc(N)c2c(ccc3c2ccn3CCCF)n1 | 1.79 | 5.24 | 0.69 |
| Clc1ccc2c(N3CCN(CCN4CCN(c5ccnc6cc(Cl)ccc56)CC4)CC3)ccnc2c1 | 0.09 | 0.23 | 0.08 |
| COc1cc2nc(NCC3CCN(c4nc(N)c5cc(OC)c(OC)cc5n4)CC3)nc(N)c2cc1OC | 3.62 | 2.73 | 3.28 |
| O=C(NC(=O)c1ccccc1O)c1ccccc1O | -0.08 | 0.7 | 0.89 |
| Cc1cc(C(=O)CN2C(=O)NC3(CCCc4ccccc43)C2=O)c(C)n1Cc1ccc(F)cc1 (centres undefined) | 2.81 | 2.54 | 5.14 |
| C=C(C)Cn1cc(C2CCN(CCN3CCC(CNC(=O)c4ccc(-c5ccc(C#N)cc5)cc4)CC3)CC2)c2ccccc21 | 7.94 | 4.28 | 5.17 |
| Cc1cccc2nc(-c3ccc(-c4ccc(CN5CCCC(N)C5)cc4)cc3)[nH]c12 (centres undefined) | 8.17 | 11 | 2.6 |
| O=S(=O)(Nc1cccc(CCN2CCCCC2CCN2CCCC2)c1)c1ccc(Oc2ccccc2)cc1 (centres undefined) | -2.34 | 1.13 | -1.81 |
| COc1ccccc1C1CCN(CCCCNC(=O)c2ccc(/C=C/c3cc(Cl)cc(Cl)c3)cc2)CC1 | 2.68 | 2.81 | 1.77 |
| CCCCCCCCc1c(C)nc(C)c(I)c1O | -1.12 | 0.28 | -2.61 |
| C=CCn1c(SCc2c(C)noc2C)nc2scc(-c3cccs3)c2c1=O | 0.98 | 0.21 | -5.13 |
| CC(CN(C)C)C(=O)Nc1cccc(-c2ccc(-c3nc4cc(F)ccc4[nH]3)s2)c1 (centres undefined) | 3.85 | 2.55 | 4.47 |
| O=C(Nc1ccccc1)c1c[nH]cn1 | 0.43 | 2.14 | -0.23 |
| CC(C)(C)c1ccc(NC(=O)Nc2ccc(Cn3ncc(N4CCCNCC4)c(Cl)c3=O)cc2)cc1 | 6.36 | 6.82 | 3.41 |
| CC(C)(C)c1ccc2[nH]c(-c3ccc(/C=C/C(=O)NC4CCN(Cc5ccccc5)CC4)cc3)nc2c1 | 9.73 | 10.5 | 7.5 |
| Cc1cccc2nc(-c3cccc(-c4cccc(NC(=O)Nc5ccc(F)c(F)c5F)c4)c3)[nH]c12 | 1.75 | 2.51 | 2.44 |
| COc1ccc(C=NNc2nc3ccccc3[nH]2)cc1O | -3.31 | -1.02 | 1.86 |
| O=C(NCCCCN1CCC(c2c[nH]c3ccccc23)CC1)c1sc(-c2ccc(C(F)(F)F)cc2)nc1CO | 7.38 | 8.88 | 5.81 |
| CCCC(=O)NC(c1cccs1)c1cc(Cl)c2cccnc2c1O (centres undefined) | 0.53 | 1.83 | -0.61 |
| Cc1noc(-c2ccccc2)c1CN1CCCC2(CC(C(=O)NCc3cccc(F)c3F)=NO2)C1 (centres undefined) | 0.11 | -0.09 | -0.8 |
| CCCCCCCN1CCC(CC(=O)Nc2ccnc3ccc(OC)cc23)CC1 | 11.3 | 9.11 | 6.34 |

| Compound | inhibition [1] [%] | inhibition [2] [%] | inhibition [3] [%] |
| --- | --- | --- | --- |
| CCN(CC)c1nc(N)c2c(N)nc3c(c2c1C#N)C(=O)CN3Cc1ccccc1 | 7.21 | 6.8 | 6.97 |
| N=C(N)Nc1ccc(CCc2ccc(NC(=N)N)cc2)cc1 | 4.14 | 4.16 | 2.91 |
| Brc1cccc(Nc2nccc(Nc3ccc(Oc4ccccc4)cc3)n2)c1 | 6.01 | 5.97 | -0.46 |
| COc1ccc2[nH]c(C)cc(=NN=Cc3ccccc3F)c2c1 | -0.29 | 2.87 | -2.38 |
| CCCC(=O)Nc1ccc(OCCCCN(Cc2ccccc2C(F)(F)F)c2ccc(C(F)(F)F)c(C#N)c2)cc1 | 6.19 | 5.86 | 5.58 |
| C[C@@H](NC(=O)c1nn(-c2ccc(Cl)cc2)c(=O)c2ccccc12)C(C)(C)C | 1.61 | 1.12 | 0.85 |
| N#Cc1ccc(CN2CCCN(Cc3cccc(NC(=O)c4cc5ccccc5s4)c3)CC2)cc1 | -0.46 | -0.58 | -1.54 |
| CN(C)CCCOc1cccc(NC(=O)Nc2ccc(-c3ccccc3)cc2)c1 | -1.01 | -1.23 | -3.41 |
| O=C1COc2ccccc2N1C/C=C(\CN1CCC(c2ccccc2)CC1)c1cc(Cl)cc(Cl)c1 | 1.77 | 1.99 | 1.69 |
| COc1ccc(-n2nc(C)c3c2NC(=O)CC3c2ccccc2OCc2ccccc2F)cc1 (centres undefined) | 11.7 | 11.4 | 9.27 |
| CCCCCN1CCCC1CNS(=O)(=O)c1cccc(C(=O)Nc2cccc(C(F)(F)F)c2)c1 (centres undefined) | 6.45 | 6.76 | 5.05 |
| CC(C)(C)c1ccc(CN2CCCCC(NC(=O)c3cc(-c4ccccc4F)cs3)C2)cc1 (centres undefined) | -1.83 | -0.56 | 0 |
| CNCc1ccc(CN(C)c2nc(N)c3cc(OC)c(OC)cc3n2)cc1 | 4.8 | 5.4 | 6.34 |
| C#CCCOc1ccc2ccccc2c1CNCCCCCCNCc1c(OCCC#C)ccc2ccccc12 | -1.76 | 3.36 | -0.13 |
| Nc1c2c(nc3ccc(C(=O)Nc4cc(I)c(O)c(I)c4)cc13)CCCC2 | 1.22 | 1.9 | 1.74 |
| CCNC(=O)c1ccc2c(c1)c(C)c(C)n2Cc1ccc(F)cc1 | 0.6 | -0.64 | 1.15 |
| CN(CCCCCN1CCC(NC(=O)Nc2ccc(C(F)(F)F)cc2)C1)C(=O)/C=C/c1ccc(Cl)c(Cl)c1 (centres undefined) | 3.11 | 2.11 | 2.97 |
| COc1ccccc1CN1CCC(NC(=O)c2ccc(-c3ccc(N(C)C)cc3)s2)CC1 | 9.96 | 12.6 | 8.12 |
| O=C(Nc1ccc(Cl)cc1)Nc1ccc(Cn2ncc(N3CCCNCC3)c(Cl)c2=O)cc1 | 2.02 | 5.96 | 2.56 |
| Cc1ccc(C2(CN3CCC(NC(=O)c4cc[nH]n4)CC3)CCCCC2)cc1 | 0.21 | -1.4 | -0.05 |
| Cc1ccc(CNC(=O)c2cnc(N3CCN(c4ccncc4)CC3)c(Cl)c2)cc1 | 4.68 | 6.64 | 3.12 |
| O=C(NCc1ccc(F)cc1)Nc1ccc(-c2ccc(-c3nc4ccccc4[nH]3)cc2)cc1 | 1.28 | -0.46 | 0.75 |
| CC(C)Nc1cc(C(=O)N[C@@H](Cc2ccccc2)[C@H](O)CNC2CCOCC2)c(F)c(N2CCCCS2(=O)=O)c1 | 6.75 | 5.16 | 4.99 |
| Cc1ccc2c(=O)cc(CCc3cccc(F)c3F)n(CC(=O)N(Cc3ccc(-c4ccc(C(F)(F)F)cc4)cc3)C3CCN(C(C)C)CC3)c2n1 | -2.51 | -0.71 | -1.8 |
| O=C(Nc1ccc(Cn2ncc(N3CCCNCC3)c(Cl)c2=O)cc1)Nc1cc(C(F)(F)F)cc(C(F)(F)F)c1 | 2.99 | 1 | 1.99 |

| Compound | inhibition [1] [%] | inhibition [2] [%] | inhibition [3] [%] |
| --- | --- | --- | --- |
| N=C(N)NC(=O)Nc1cc(F)c(Cl)c(Br)c1 | 3.49 | 4.05 | -2.83 |
| CN1CCN(CC(=O)Nc2ccc(-c3ccc(-c4nc5ccccc5[nH]4)cc3)cc2)CC1 | 8.17 | 6.39 | 9.57 |
| COc1ccc(-c2cnc3ccc(NC4CCC(O)CC4)nn23)cn1 (centres undefined) | 2.52 | 0.45 | 0.93 |
| COc1ccc(NC(=O)[C@H](CC(C)C)Nc2cc(C)nc(NCCc3ccc(F)cc3)n2)cc1 | 5.65 | 4.09 | 3.65 |
| CC(C)c1cc2c(cc1O)C(Cc1ccccc1Cl)N(C)CC2 (centres undefined) | 2.73 | -0.25 | 0.89 |
| Cc1cc(-c2cccc(CNC3CCN(C)CC3)c2)ccc1S(=O)(=O)NCCc1ccccn1 | 0.29 | -0.31 | 0.73 |
| O=C(NCCCNc1ccnc2cc(Cl)ccc12)c1ccccc1F | 4.12 | 3.35 | 4.23 |
| COc1ccc(Cl)cc1N1CCN(CCCNC(=O)c2ccc(-c3nc4cnccc4[nH]3)c(Br)c2)CC1 | 0.19 | -0.19 | -0.85 |
| CN1CCN(c2cccc(-c3nnc(-c4ccc(OCC(=O)NCc5ccc(C(F)(F)F)cc5)c([N+](=O)[O-])c4)o3)c2)CC1 | 3.75 | 3.68 | -0.17 |
| O=C(NC1CC1)c1cnc(N2CCC(c3ccccc3)CC2)c(Cl)c1 | 2.86 | 6.43 | 3.1 |
| COc1cccc(C=CC(=O)N(CCN)Cc2ccccc2)c1 | 6.9 | 8.75 | 7.33 |
| CC(C)CC(=O)N1CCNC[C@@H]1C(=O)NCCSCc1c(F)cccc1Cl | 3.36 | 5.07 | 4.3 |
| N#Cc1cccc(C(=O)Nc2cccc(-c3ccc(CN4CCC(O)CC4)cc3)c2)c1 | 3.3 | -0.89 | 0.83 |
| COc1cc(NC(=O)/C=C/c2cc(F)cc(F)c2F)cc(OCCN2CCC3(CC2)OCCO3)c1 | 3.83 | 3.1 | 1.7 |
| NC1CCN(Cc2ccc(-c3cccc(-c4nc5cc(F)ccc5[nH]4)c3)cc2)C1 (centres undefined) | 16.9 | 14.7 | 12.8 |
| O=C(NCCN1CCC(NC(=O)c2ccc(-c3ccccn3)s2)CC1)c1ccc(Cl)c(Cl)c1 | 3.53 | 4.02 | 4.43 |
| COc1ccc2[nH]c(C)cc(=NN=Cc3cccc(F)c3)c2c1 | 5.17 | 5.7 | 2.61 |
| COc1ccc2nccc([C@@H](O)CN3CCC(NCc4cc5cccc(OC)c5o4)CC3)c2c1 | 1.32 | 3.57 | -0.75 |
| Cc1cc(N(C)C)nc(Nc2ccc(NC(=O)CCc3ccccc3)cc2)n1 | 3.05 | 6.42 | 2.1 |
| CN1CCC(c2ccc(NC(=O)c3ccc(-c4cccc(C(F)(F)F)c4)o3)cc2)CC1 | 2.13 | 1.69 | 1.19 |
| Cc1ccc(O)c(-c2cc(C(=O)Nc3ccc(S(=O)(=O)N4CCCCC4)cc3)[nH]n2)c1 | 3.32 | 1.22 | 1.19 |
| Oc1cccc(/C=N/Nc2ccnc3cc(Cl)ccc23)c1 | 4.49 | 0.91 | 3.14 |
| c1cc(CN2CCCCC2)cc(-c2ccc(-c3nc4ccccc4[nH]3)s2)c1 | 4.86 | 1.16 | -0.82 |
